Assay outcomes from PubChem BioAssay.
Most compounds without a hit are left out; they make up all but 4.1% or so of the library.
DAX1 inh-1 = DAX1 (NR0B1) inhibitors on StAR promoter, primary screen, cell-based, luminescence, SF-1 (NR5A1), full-length DAX-1; AID 652010, 2013; inhibition, % at 6.8 µM; HEK293T StAR-luciferase reporter, SF-1/DAX-1 repression relief; 370,000 tested, 1.1% active;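 active = inhibition above the mean over all tested compounds plus 3 SD, cut at about 3.6% in these data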;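 note: 0% = DAX-1 cells with DMSO and 100% = cells lacking DAX-1 with DMSO; higher inhibition means more luminescence from relief of DAX-1 repression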
PolyA inhibitor = polyadenylation inhibitors in yeast reporter cells, primary screen, luminescence, S. cerevisiae | activity score, % at 12 µM | S. cerevisiae SKY197-pL101 polyadenylation reporter, beta-gal luminescence; efflux-impaired pdr1/pdr3 knockout yeast; score 100 = 6 SD above DMSO | 300,000 tested, 0.02% active;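 active = lowest replicate activity score at least 50, where 100 means six control SD above control mean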;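 note: yeast exposed to compound for 9 h at 30 °C; higher score means more reporter readthrough which indicates perturbed polyadenylation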
hgDAF-12 ag = H. glycines DAF-12 receptor agonists, primary screen, cell-based, luminescence, HEK293, GAL4 fusion, UAS-luciferase | activation, % at 6.8 µM | HEK293 GAL4-hgDAF12 UAS-luciferase reporter, agonist luminescence; normalized to butyrate control | Nuclear hormone receptor DAF-12 (Heterodera glycines), GAL4 fusion | 370,000 tested, 1.8% active;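 active = activation above a cutoff set at the mean of all screened compounds plus 3 SD, cut at about 10% in these data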;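 note: 0% = DMSO wells and 100% = sodium butyrate wells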
DAX1 inh-2 = DAX1 (NR0B1) inhibitors, primary screen, cell-based, HEK293, Gal4-DAX1, luciferase luminescence | HEK293 Gal4-DAX1 luciferase reporter | inhibition, % at 6.75 µM | 340,000 tested, 0.99% active;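 active = inhibition above the mean over all tested compounds plus 3 SD, cut at about 4.2% in these data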;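 note: 0% = DAX1-transfected cells with DMSO and 100% = empty-vector control cells with DMSO; inhibition shows as a rise in luminescence from relieved DAX1 repression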
hcDAF-12 act = H. contortus DAF-12 nuclear receptor activators, primary screen, cell-based, luminescence, HEK293, lit1-tk-luc reporter | HEK293 hcDAF-12 lit1-tk-luc reporter; 0% DMSO, 100% Δ7-dafachronic acid | activation, % at 6.8 µM | 370,000 tested, 1.4% active;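 active = activation above the mean of all tested compounds plus 3 SD, cut at about 5.5% in these data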;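 note: 100% = response to 3 µM Δ7-dafachronic acid high control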
ssDAF12 agonist = S. stercoralis DAF-12 nuclear receptor activators, primary screen, cell-based, luminescence, HEK293, GRIP1 co-expression, lit1-tk-luc; HEK293 ssDAF-12/GRIP1 lit1-tk-luc reporter; % of 3 µM dafachronic acid response; 370,000 tested, 1% active; Nuclear hormone receptor DAF-12 (Strongyloides stercoralis); activation, % at 6.8 µM;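 active = activation above the mean over all tested compounds plus 3 SD, cut at about 0.9% in these data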;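 note: 0% = DMSO-only wells and 100% = 3 µM delta7-dafachronic acid wells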
LXR ag = LXR agonists, Gal4 luciferase reporter, confirmation, counter-screen for hcDAF-12 agonist project, cell-based, luminescence, HEK293, H. contortus campaign | shares compounds with hcDAF-12 act | HEK293 Gal4-LXR tk-luc reporter, 24 h; normalized: DMSO 0%, positive control 100% | activation, % at 6.8 µM | 3,400 tested, under 10 active | AID 743027, 2013;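 active = mean percent activation of the reporter above a cutoff set as the average over tested compounds plus their standard deviation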
Target sequence (P55055 whole entry, looked up, the tested form may be a part): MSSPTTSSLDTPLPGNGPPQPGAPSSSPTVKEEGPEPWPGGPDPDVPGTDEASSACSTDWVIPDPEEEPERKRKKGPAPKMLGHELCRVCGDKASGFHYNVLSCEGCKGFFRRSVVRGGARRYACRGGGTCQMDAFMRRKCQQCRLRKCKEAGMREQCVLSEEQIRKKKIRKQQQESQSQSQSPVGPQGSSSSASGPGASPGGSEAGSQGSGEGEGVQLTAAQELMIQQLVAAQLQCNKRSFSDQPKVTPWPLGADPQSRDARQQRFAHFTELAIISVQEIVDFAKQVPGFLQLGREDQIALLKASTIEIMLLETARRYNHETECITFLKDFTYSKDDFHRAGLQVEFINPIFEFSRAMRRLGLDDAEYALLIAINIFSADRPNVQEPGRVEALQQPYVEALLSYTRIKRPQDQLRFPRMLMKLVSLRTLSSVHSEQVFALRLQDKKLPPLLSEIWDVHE
hcDAF12 conf = H. contortus DAF-12 receptor agonists, confirmation, cell-based, luminescence, HEK293, lit1-tk-luc, triplicate; AID 743032, 2013; HEK293 hcDAF-12 lit1-tk-luc reporter; % of Δ7-dafachronic acid response; 3,400 tested, 61% active; shares compounds with hcDAF-12 act; activation, % at 6.8 µM;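 active = mean activation across triplicate tests above the threshold derived from the earlier primary screen, cut at about 5.5% in these data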;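 note: 0% = DMSO only wells and 100% = 3 µM Δ7-dafachronic acid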
hgDAF12 ag = H. glycines DAF-12 receptor agonists, confirmation, cell-based, luminescence, HEK293, GAL4-LBD fusion; HEK293 GAL4-hgDAF12 luciferase reporter, agonist mode; percent of butyrate response; shares compounds with hgDAF-12 ag; AID 743050, 2013; 3,300 tested, 80% active; activation, % at 6.8 µM;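 active = mean activation over triplicate wells above the hit cutoff derived from the earlier primary screen, cut at about 11% in these data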;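 note: 0% = DMSO low control and 100% = 2 mM sodium butyrate high control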
LXRb DAF12 ctr = LXR agonists, Gal4 luciferase reporter, confirmation, counter-screen for hgDAF-12 agonist project, cell-based, luminescence, HEK293, H. glycines campaign; 24 h; activation, % at 6.8 µM; 3,300 tested, under 10 active; shares compounds with hgDAF-12 ag; AID 743051, 2013;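 active = mean activation of the triplicate above a set limit carried over from the primary screen, none filed active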
Active calls of the source: *; x = no result given.

SMILES	DAX1 inh-1	PolyA inhibitor	hgDAF-12 ag	DAX1 inh-2	hcDAF-12 act	ssDAF12 agonist	LXR ag	hcDAF12 conf	hgDAF12 ag	LXRb DAF12 ctr
CCOC(=O)c1cccc(NC(=O)CN(C)S(=O)(=O)c2ccc(Br)s2)c1	-0.7	x	-1.9	x	-1.5	-2.0	x	x	x	x
CCN(CCn1cccn1)C(=O)c1cc(COc2cc(C)ccc2C)on1	3.5	-3.1	14.3*	2.4	7.5*	1.7*	1.1	4.6	12.2*	0.3
O=c1c2ccccc2cnn1-c1ccc2ccccc2c1	3.0	-5.1	18.1*	0.6	12.8*	1.4*	1.8	6.6*	16.8*	0.9
CC(C)(C)OC(=O)NCCc1ccccc1/C=C/S(=O)(=O)NCc1ccccc1	-2.4	x	1.0	x	-2.2	-1.4	x	x	x	x
COC(=O)c1sccc1N/N=C/c1cccc(OC)c1O	3.0	-7.2	19.1*	-2.1	11.8*	1.3*	1.6	9.0*	24.5*	1.2
O=C(Nc1ccc2c(c1)OCCO2)c1ccc(Cl)cc1Cl	2.0	-1.3	13.5*	-1.9	8.0*	0.9	1.8	8.0*	18.7*	0.9
Cc1nc(NC(=S)NC(=O)c2ccccc2)sc1C	1.4	-20.2	13.9*	5.3*	8.0*	0.5	1.1	15.4*	13.6*	1.2
Cc1csc(NC(=O)c2cnc3ccccc3n2)n1	2.3	-0.5	15.8*	-1.5	15.1*	2.1*	1.3	13.9*	18.2*	0.9
O=C(CN1C(=O)CCC1=O)Nc1nc(-c2nc3ccccc3s2)cs1	4.5*	7.3	16.1*	1.1	7.6*	1.2*	0.9	4.0	12.2*	0.4
COC(=O)C1=C(C)N(Cc2cccc(C(F)(F)F)c2)C(=NCc2cc(OC)c(OC)c(OC)c2)NC1c1cccc(F)c1 (centres undefined)	0.8	x	0.0	x	0.4	-1.4	x	x	x	x
Cc1c(-c2ccc(Br)cc2)nc2ccccn12	4.0*	-9.6	14.7*	1.4	8.4*	1.4*	1.1	7.5*	15.3*	0.8
CC(Oc1ccc(Br)cc1)C(=O)N1CCc2ccccc21 (centres undefined)	-0.7	18.1	1.5	-0.5	-0.9	-1.4	x	x	x	x
O=C(Nc1ccc2c(c1)CCC2)c1cc2ccccc2o1	2.8	8.2	16.9*	2.2	7.9*	1.6*	1.2	5.1	21.6*	1.0
O=C(Nc1ccc2c(c1)OCCO2)c1cccc(Cl)c1	2.0	9.2	17.6*	3.3	9.9*	-0.1	1.2	3.7	15.4*	0.7
Cc1ccc(NC(=O)c2cc(-c3ccccc3)nn2-c2ccccc2)cc1	-1.2	-3.1	-2.1	-2.2	-1.2	-2.3	x	x	x	x
CCCCOc1ccc(C(=O)NCCOc2cccc(OC)c2)cc1	-0.7	13.1	1.1	-1.2	-0.2	-1.2	x	x	x	x
CC(C)c1[nH]nc2c1C(c1ccc3c(c1)OCO3)NC2=O (centres undefined)	-0.6	x	-2.9	x	-1.6	-0.6	x	x	x	x
Cc1ccc2nc(NC(=O)c3ccccc3F)sc2c1	1.7	-21.0	18.7*	-1.3	12.7*	1.6*	1.9	14.9*	20.3*	1.3
Cc1ccc(C(=O)Nc2ccccc2Cl)cc1	2.6	0.8	13.4*	7.1*	11.5*	1.2*	1.5	7.3*	16.0*	0.7
CC(=O)c1cc(-c2ccccc2)n(CC(=O)NCc2ccc(F)cc2)c1C	-0.7	x	-0.8	x	-3.2	-1.5	x	x	x	x
CC(C)N1CCc2c(sc(NC(=O)C(F)F)c2-c2nc3ccccc3s2)C1	x	x	5.0	x	0.3	-1.7	x	x	x	x
COC(=O)C1=C(C)N(Cc2cccc(C(F)(F)F)c2)C(=NCc2cc(OC)c(OC)c(OC)c2)NC1c1ccccc1C(F)(F)F (centres undefined)	0.6	x	3.0	x	1.9	-1.2	x	x	x	x
C1=C(c2ccccc2)Nc2ccccc2N=C1c1ccccc1	-1.1	-16.9	2.3	0.6	3.1	-1.2	x	x	x	x
O=C(NCc1ccccc1)c1cc(C2CCCCN2S(=O)(=O)Cc2ccccc2)on1 (centres undefined)	-1.7	x	-1.0	x	-2.0	-1.7	x	x	x	x
Cc1cc(C(=O)Nc2ccc3ccccc3c2)c(C)o1	2.7	-29.1	18.2*	1.7	8.5*	1.7*	2.0	10.9*	21.3*	1.3
O=C(O)CCc1nc(-c2cccs2)no1	-0.1	6.0	1.2	-0.3	0.5	-0.3	x	x	x	x
CC(C)N1CCCCC(NC(=O)c2ccc(Br)cc2)C1=O (centres undefined)	0.1	x	0.4	x	-3.4	-1.2	x	x	x	x
COc1ccc(-c2csc(Nc3cccc(C)n3)n2)cc1	2.8	-5.6	14.0*	8.7*	6.8*	1.0*	1.0	4.5	18.6*	0.9
Clc1ccccc1-c1nnc(-c2cccs2)o1	2.4	-18.3	19.5*	9.4*	11.3*	1.0*	1.0	8.1*	24.4*	0.8
Cc1ccc(Nc2nc3ccccc3s2)c(C)c1	3.5	-30.5	21.4*	0.4	9.1*	1.2*	1.8	9.6*	21.9*	1.1
